Assay [1] can be described thus: A CellTox Green Cytotoxicity Assay to monitor cytotoxicity in HepG2 cells - 16 hour (AID 1224876). Note: nearly all actives have a fitted effect of over 45% in size. The method, boiled down: (§1)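 Real-time, homogeneous cytotoxicity readout: dead-cell DNA staining by CellTox Green in HepG2 monolayers, fluorescence measured at timed intervals up to 40 h of continuous compound exposure.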
The nature of assay [2]: A CellTox Green Cytotoxicity Assay to monitor cytotoxicity in HepG2 cells - 24 hour (AID 1224878). Note: nearly all actives have a fitted effect of over 45% in size. The method, boiled down: as §1
Assay [3] can be described thus: A CellTox Green Cytotoxicity Assay to monitor cytotoxicity in HepG2 cells - 40 hour (AID 1224879). Note: nearly all actives have a fitted effect of over 40% in size. The method, boiled down:
as §1

A short description of assay [4]: qHTS RealTime-Glo MT Cell Viability Assay in HEK293 cells - 0 hour (AID 1224880). Note: top concentration of the series differs between compounds; nearly all actives have a fitted effect of over 45% in size. The method, boiled down: (§2)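 Nonlytic bioluminescent viability monitoring. HEK293 at 600 cells/well with reagent; 5 h settle; compound transfer by pintool; plates held at 37 C and read at set time points.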
Assay [5] can be described thus: A CellTox Green Cytotoxicity Assay to monitor cytotoxicity in HepG2 cells - 32 hour (AID 1224883). Note: nearly all actives have a fitted effect of over 50% in size. The method, boiled down:
as §1

The nature of assay [6]: A CellTox Green Cytotoxicity Assay to monitor cytotoxicity in HEK293 cells - 8 hour (AID 1224884). Note: nearly all actives have a fitted effect of over 35% in size. The method, boiled down: (§3)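 Cytotoxicity was tracked continuously in HEK293 cells by a DNA-binding dye excluded from viable cells. Compounds were transferred in DMSO 5 h after seeding; fluorescence was recorded at intervals up to 40 h.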
Assay [7] in a line: qHTS RealTime-Glo MT Cell Viability Assay in HepG2 cells - 16 hour (AID 1224885). Note: nearly all actives have a fitted effect of over 50% in size. The method, boiled down:
(§4)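 Real-time, nonlytic viability: 600 HepG2 cells/well mixed with NanoLuc enzyme plus prosubstrate; 5 h settle, compound (DMSO) added by pintool; luminescence monitored over 40 h at 37 C.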
(In general: Quantitative high-throughput screening tests each substance at several concentrations.)

Assay [8] can be described thus: qHTS RealTime-Glo MT Cell Viability Assay in HEK293 cells - 24 hour (AID 1224886). Note: top concentration of the series differs between compounds; nearly all actives have a fitted effect of over 50% in size. The method, boiled down: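 Cells + reagent dispensed (600 cells/well, HEK293) → 5 h at 37 C/5% CO2 → 23 nL compound in DMSO pinned → 40 h at 37 C → luminescence read at 0, 8, 16, 24, 32, 40 h.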
Assay [9] is described as follows: A CellTox Green Cytotoxicity Assay to monitor cytotoxicity in HEK293 cells - 16 hour (AID 1224888). Note: nearly all actives have a fitted effect of over 35% in size. The method, boiled down: as §3
Assay [10] can be described thus: qHTS RealTime-Glo MT Cell Viability Assay in HepG2 cells - 0 hour (AID 1224889). Note: nearly all actives have a fitted effect of over 50% in size. The method, boiled down: as §4
Assay [11] is described as follows: A CellTox Green Cytotoxicity Assay to monitor cytotoxicity in HepG2 cells - 8 hour (AID 1224890). Note: nearly all actives have a fitted effect of over 45% in size. The method, boiled down:
as §1

The nature of assay [12]: qHTS assay to identify small molecule antagonists of the estrogen receptor alpha (ER-alpha) signaling pathway using the BG1 cell line in the presence of 0.1 nM 17-beta-estradiol - cell viability counter screen (AID 1259241). Note: nearly all actives have a fitted effect of over 40% in size. The method, boiled down:
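Estradiol-stimulated (0.1 nM) VM7Luc4E2 cells exposed to compounds 22 hr; viability measured by fluorescence of cleaved CellTiter-Fluor substrate after 30 min.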

Assay [13] is described as follows: qHTS assay to identify small molecule antagonists of the androgen receptor (AR) signaling pathway using the MDA cell line in the presence of 0.5 nM R1881 - cell viability counter screen (AID 1259242). Note: nearly all actives have a fitted effect of over 45% in size. The method, boiled down:
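Cytotoxicity toward MDA-kb2 cells is measured by CellTiter-Fluor live-cell protease fluorescence after 16 hr compound exposure at 37C in the presence of 0.5 nM R1881 stimulator.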

Assay [14] addresses Estrogen receptor (Homo sapiens) (UniProt P03372). The assay is described as follows: qHTS assay to identify small molecule antagonists of the estrogen receptor alpha (ER-alpha) signaling pathway using the BG1 cell line in the presence of 0.1 nM 17-beta-estradiol (AID 1259244). Note: nearly all actives have a fitted effect of over 50% in size. The method, boiled down: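 After 5 days in hormone-depleted medium (charcoal-stripped serum, no phenol red), VM7Luc4E2 cells were seeded, incubated 24 h, then co-treated with compound and 0.1 nM (final) estradiol for 22 h before luminescence detection.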

Assay [15] in a line: A CellTox Green Cytotoxicity Assay to monitor cytotoxicity in HEK293 cells - 32 hour (AID 1224881). Note: nearly all actives have a fitted effect of over 40% in size. Note: potency is the fitted concentration of half-maximal effect. The method, boiled down: as §3
The nature of assay [16]: A CellTox Green Cytotoxicity Assay to monitor cytotoxicity in HepG2 cells - 0 hour (AID 1224882). Note: nearly all actives have a fitted effect of over 35% in size. The method, boiled down: as §1
A short description of assay [17]: qHTS RealTime-Glo MT Cell Viability Assay in HEK293 cells - 8 hour (AID 1224887). The method, boiled down: as §2
The target of assay [18] is Androgen receptor (Homo sapiens) (UniProt P10275). The assay is described as follows: qHTS assay to identify small molecule antagonists of the androgen receptor (AR) signaling pathway using the MDA cell line in the presence of 0.5 nM R1881 (AID 1259243). Note: nearly all actives have a fitted effect of over 50% in size. The method, boiled down:
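Steps: seed MDA-kb2 cells, incubate 5 hr at 37C; pin-transfer compounds in DMSO; add R1881 to 0.5 nM final; incubate 16 hr; add ONE-Glo, wait 30 min at room temperature; read luminescence.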

A short description of assay [19]: qHTS RealTime-Glo MT Cell Viability Assay in HepG2 cells - 32 hour (AID 1224877). Note: nearly all actives have a fitted effect of over 55% in size. The method, boiled down: as §4
Assay [20] is described as follows: qHTS assay to identify small molecule phospholipidosis (PLD) inducers (AID 1259344; active = well fitted curve in the direction sought with a large enough effect; an effect the other way counts as inactive or inconclusive). The method, boiled down:
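Phospholipidosis is scored by imaging LipidTOX-stained pits in HepG2 cells exposed to compound for 24 h at 37 C; pit counts and integrated intensities per well and per cell serve as outputs.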

Results filed as inconclusive are left out. The source made the active and inactive calls. Unless noted, calls come from the whole dose curve; as a rule, active = well fitted curve in the direction sought with a large enough effect in the repeat runs; inconclusive = weak or mixed curves; inactive = no such curve, though single readings can be large; an effect the other way counts as inactive or inconclusive.

Sequence of Estrogen receptor (Homo sapiens) (P03372 whole entry, looked up): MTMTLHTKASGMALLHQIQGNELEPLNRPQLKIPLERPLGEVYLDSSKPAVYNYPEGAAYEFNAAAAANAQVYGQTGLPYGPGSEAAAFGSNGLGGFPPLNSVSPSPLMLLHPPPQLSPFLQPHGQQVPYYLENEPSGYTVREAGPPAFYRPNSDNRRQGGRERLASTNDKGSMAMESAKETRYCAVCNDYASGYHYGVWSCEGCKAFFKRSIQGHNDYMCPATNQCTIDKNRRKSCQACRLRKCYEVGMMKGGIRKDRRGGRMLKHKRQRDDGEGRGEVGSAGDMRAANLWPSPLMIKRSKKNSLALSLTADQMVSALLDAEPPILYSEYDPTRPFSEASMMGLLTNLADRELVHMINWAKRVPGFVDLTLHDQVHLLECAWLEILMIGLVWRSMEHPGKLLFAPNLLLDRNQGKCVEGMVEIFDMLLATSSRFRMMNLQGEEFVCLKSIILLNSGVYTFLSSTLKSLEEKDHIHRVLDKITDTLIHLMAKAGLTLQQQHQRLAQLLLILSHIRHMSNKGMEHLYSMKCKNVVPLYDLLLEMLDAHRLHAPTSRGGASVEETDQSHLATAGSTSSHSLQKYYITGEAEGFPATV
Sequence of Androgen receptor (Homo sapiens) (P10275 whole entry, looked up): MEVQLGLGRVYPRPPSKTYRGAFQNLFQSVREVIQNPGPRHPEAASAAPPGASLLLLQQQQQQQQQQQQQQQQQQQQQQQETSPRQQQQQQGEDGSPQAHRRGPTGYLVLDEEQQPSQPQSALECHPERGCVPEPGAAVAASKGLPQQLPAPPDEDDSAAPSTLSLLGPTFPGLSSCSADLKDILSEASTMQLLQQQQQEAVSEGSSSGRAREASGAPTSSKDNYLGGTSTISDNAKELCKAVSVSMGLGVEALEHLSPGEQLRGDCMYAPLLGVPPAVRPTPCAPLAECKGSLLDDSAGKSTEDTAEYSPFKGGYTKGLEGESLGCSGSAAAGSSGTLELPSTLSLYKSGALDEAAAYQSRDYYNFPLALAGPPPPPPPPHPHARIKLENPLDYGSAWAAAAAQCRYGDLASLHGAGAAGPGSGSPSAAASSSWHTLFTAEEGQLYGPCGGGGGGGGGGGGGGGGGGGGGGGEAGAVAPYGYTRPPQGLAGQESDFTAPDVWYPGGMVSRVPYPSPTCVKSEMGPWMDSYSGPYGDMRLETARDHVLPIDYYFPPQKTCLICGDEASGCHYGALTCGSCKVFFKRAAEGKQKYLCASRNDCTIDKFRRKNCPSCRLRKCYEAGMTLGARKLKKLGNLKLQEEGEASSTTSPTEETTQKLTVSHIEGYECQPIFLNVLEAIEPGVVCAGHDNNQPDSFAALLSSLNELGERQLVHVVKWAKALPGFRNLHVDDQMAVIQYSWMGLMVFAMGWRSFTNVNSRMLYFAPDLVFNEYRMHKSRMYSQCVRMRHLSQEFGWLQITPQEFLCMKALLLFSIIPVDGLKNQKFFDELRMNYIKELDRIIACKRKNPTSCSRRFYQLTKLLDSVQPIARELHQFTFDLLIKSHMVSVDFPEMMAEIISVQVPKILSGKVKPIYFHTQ

Turning to `CC(C)CO`, the Potency entry in assay [1], in assay [2], in assay [3], in [4], in assay [5] and in assay [6] was “inactive” each time. Further, the Potency entry in assay [8], in assay [9], in assay [10] and in assay [11] was “inactive” in each case. The call in assay [7], in assay [12], in assay [13] and in assay [14] was inactive.
As to `C=CCOC(=O)CCCCCC`, the Potency result in assay [1], in assay [2], in assay [4], in [15], in assay [16] and in assay [6] was “inactive” in each case. The Potency entry in assay [8], in [17], in [9], in assay [10], in [11] and in [18] was “inactive” each time. Besides, the result in assay [7], in [12] and in [13] was inactive.
As to `Cn1c(=O)c2c(ncn2CCO)n(C)c1=O`, the compound was called inactive in [19], in assay [7], in [12] and in [20]. Further, the Potency entry in assay [4], in assay [15], in assay [6], in [8], in assay [9] and in assay [10] was “inactive” in each case.
As to `CN(C)CCOC(=O)C(c1ccccc1)C1(O)CCCC1` (stereo not drawn), the Potency result in assay [1], in assay [2], in [3], in assay [4], in [15] and in [16] was “inactive” in each case. Besides, the Potency entry in [6], in assay [8], in assay [17], in [9], in assay [10] and in assay [11] was “inactive” throughout. The compound was classed as inactive in assay [7], in [12], in [13], in [14] and in [20].
As to `Nc1nnnn1-c1ccccc1`, the call in assay [19], in [7], in assay [12], in [14] and in [20] was inactive. In addition, the Potency entry in [4], in assay [15], in assay [6], in assay [8], in assay [17] and in assay [9] was “inactive” each time. In addition, the Potency entry in assay [10] is “inactive”.
`CC(=O)CCC1=C(C)CCCC1(C)C`: the outcome in assay [19], in assay [7], in assay [12], in assay [13] and in assay [14] was inactive. Besides, the Potency result in assay [4], in [15], in assay [16], in assay [6], in assay [8] and in assay [17] was “inactive” throughout. Also, the Potency entry in assay [9], in [10] and in assay [11] was “inactive” in each case.
For the compound `Cc1c(N)cccc1Cl`, the Potency result in assay [1], in assay [2], in [3], in assay [4], in [15] and in assay [16] was “inactive” in each case. Further, the Potency result in assay [5], in assay [6], in assay [8], in [17], in [9] and in assay [10] was “inactive” throughout. Further, the Potency entry in assay [11] is “inactive”. Further, the compound was called inactive in assay [7], in assay [12] and in [14].
As for `COC(=O)/C=C\C(=O)O`, the Potency entry in assay [1], in [2], in [4], in [15], in assay [16] and in [5] was “inactive” throughout. The Potency result in [8], in assay [17], in [9], in assay [10] and in [11] was “inactive” each time. Besides, the call in [7], in assay [12], in assay [13] and in assay [14] was inactive.
Take `CC(=O)CC(=O)Nc1ccc(C)cc1C`: the Potency result in [1], in assay [2], in assay [3], in [4], in assay [15] and in assay [16] was “inactive” in each case. Further, the Potency result in [5], in assay [6], in assay [8], in assay [17], in [9] and in assay [10] was “inactive” each time. The Potency entry in assay [11] and in assay [18] was “inactive” each time. Also, the call in assay [7] and in assay [12] was inactive.
Take `CC(=O)CC(=O)OC(C)(C)C`: the Potency entry in [1], in assay [2], in assay [3], in assay [4], in assay [15] and in [16] was “inactive” each time. Moreover, the Potency entry in assay [5], in [8], in [17], in assay [9], in assay [10] and in assay [11] was “inactive” each time. For the same compound, the Potency result in assay [18] is “inactive”. The call in assay [7], in assay [12], in [13] and in assay [14] was inactive.
In the case of `COP(=O)(O)OP(=O)(O)OC`, the Potency entry in [1], in [2], in [4], in assay [15], in assay [5] and in assay [6] was “inactive” each time. Also, the Potency result in assay [8], in assay [17], in assay [9], in assay [10] and in [11] was “inactive” each time. Moreover, the call in [7], in assay [12], in assay [13] and in assay [14] was inactive.
Turning to `O=C1OCCO1`, the Potency entry in [1], in assay [2], in assay [4], in assay [5], in assay [6] and in [8] was “inactive” each time. Further, the Potency result in assay [17], in [9], in [10] and in assay [11] was “inactive” throughout. In assay [15], the Potency was 366 nM (active). The compound was called inactive in [7], in assay [12], in assay [13] and in assay [14].
For `CC(=O)O[Si](C)(OC(C)=O)OC(C)=O`, the Potency entry in assay [1], in assay [2], in assay [3], in assay [4], in assay [15] and in [16] was “inactive” in each case. In addition, the Potency entry in [5], in [8], in [17], in assay [9], in [10] and in [11] was “inactive” each time. The compound was classed as inactive in [7], in [12] and in [13].
As to `COS(=O)(=O)O`, the outcome in [19], in [7] and in assay [12] was inactive. The Potency entry in [4], in assay [15], in assay [16], in [6], in [8] and in [17] was “inactive” in each case. The Potency entry in assay [9], in assay [10] and in [11] was “inactive” each time.
Take `O=C(O)CONC(=O)c1ccccc1`: the Potency result in assay [1], in [2], in assay [4], in assay [15], in assay [16] and in assay [6] was “inactive” each time. In addition, the Potency entry in assay [8], in assay [17], in assay [9], in assay [10] and in [11] was “inactive” throughout. Further, the result in assay [7], in [12] and in assay [13] was inactive.
Take `Cc1ccccc1C(N)=O`: the Potency result in assay [1], in [2], in assay [3], in [4], in [15] and in assay [16] was “inactive” throughout. The Potency entry in [5], in assay [8], in [17], in assay [9], in assay [10] and in assay [11] was “inactive” throughout. The outcome in assay [7], in assay [12] and in assay [13] was inactive.
On to `CC(C)OC(=O)CCC(=O)OC(C)C`, for which the Potency result in assay [1], in assay [2], in [4], in assay [15], in assay [16] and in [5] was “inactive” each time. The Potency entry in assay [6], in [8], in assay [17], in assay [9], in assay [10] and in assay [11] was “inactive” in each case. Also, the outcome in assay [7], in [12] and in [13] was inactive.
For `CCC(C)C(C)=O` (stereo not drawn), the Potency result in [1], in assay [2], in [3], in assay [4], in [15] and in assay [16] was “inactive” in each case. In addition, the Potency entry in assay [5], in assay [8], in [17], in assay [9], in assay [10] and in assay [11] was “inactive” each time. Moreover, the call in [7], in [12], in assay [13] and in [14] was inactive.
